Data reported in PubChem BioAssay (NCATS).
Results filed as inconclusive are left out. Calls of active or inactive are those of the source. Unless noted, calls come from the whole dose curve.

Assays:
[1] = target: Lysosomal acid glucosylceramidase (Homo sapiens) (UniProt P04062); assay: Glucocerebrosidase-p2 (AID 348; in the data active = potency below about 10 µM; note: potency is the fitted concentration of half-maximal effect); settings: purified GBA, blue fluorogenic substrate, 40 min
Summary of the method: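 Compounds titrated from 0.6 nM upwards against 0.2 nM enzyme in pH 5.9 citric acid/KH2PO4, taurocholate, tween-20; blue fluorogenic substrate 80 uM, 40 min room temperature, stopped and read Ex 365/Em 440 for AC50.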

[2] = AP1 Signaling Pathway (AID 357; active = well fitted curve in either direction with a large enough effect, not every such curve was filed as active;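 note: ME-180 reporter cells stimulated with EGF at its EC50 level; % is set by controls: 0 for no effect and ±100 for the full control effect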); settings: ME-180 AP-1-bla reporter, EGF-induced, beta-lactamase ratio, 5 h; at 7.69 µM (top of the series) unless noted
Summary of the method: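 Modulation of EGF-driven AP-1 transcription was assessed with a beta-lactamase reporter in ME-180 cells. Compound and EC50 EGF were co-incubated 5 hours at 37 °C before 2.5-hour CCF4 loading at room temperature and dual-emission reading.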

[3] = target: Cytochrome P450 1A2 (Homo sapiens) (UniProt P05177); assay: p450-cyp1a2 (AID 410); settings: recombinant CYP1A2, luciferin-ME demethylation, luminescence; series mostly up to 57 µM; note: potency is the fitted concentration of half-maximal effect;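 for activity change, negative = inhibition: -100% = full effect of reference inhibitor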
Summary of the method: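 Inhibition was calculated relative to 57 uM furafylline (full inhibition). The reaction used human CYP1A2 at 20nM with Luciferin-ME at its Km, 100uM, driven by an NADPH-regenerating system for 60 min at room temperature.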

[4] = Stat Signaling Pathway (AID 446; active = well fitted curve in either direction with a large enough effect, not every such curve was filed as active;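 note: ME-180 cervical cancer cells given 40 pM IL-6 alongside compound; SIE-controlled beta-lactamase reporter measured as 460/530 nm FRET emission ratio; % is set by controls: 0 for no effect and ±100 for the full control effect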); settings: ME-180 SIE beta-lactamase reporter, IL-6 stimulated, 5 h; at 7.69 µM (top of the series) unless noted
Summary of the method: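 ME-180 cells carrying a SIE-driven beta-lactamase reporter are stimulated with 40 pM IL-6 for 5 h at 37C in the presence of compound. The 460/530 nm FRET substrate ratio is read after 2.5 h at RT. Data are normalised to 300 pM IL-6 and to 125 nM JAK inhibitor controls.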

[5] = target: Glucocorticoid receptor (Homo sapiens) (UniProt P04150); assay: GR-EFC Redistribution (AID 451); settings: CHO-K1 GR-EFC translocation, beta-gal luminescence, 2 h; note: potency is the fitted concentration of half-maximal effect
Summary of the method: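 Translocation of GR-ED fusion to nuclear EA restores b-gal, read by luminescence after 1 h room-temperature detection. Engineered CHO-K1 biosensor cells, 1,000/well, exposed 2 h at 37 C to titrations up to 46 uM final.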

[6] = target: Mitogen-activated protein kinase 10 (Mus musculus) (UniProt Q61831); assay: JNK3 AlphaScreen Assay (AID 530; active = well fitted curve in either direction with a large enough effect, not every such curve was filed as active;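 note: kinase came from lysate of stimulated human HepG2 cells; signal reports phosphorylation of biotinylated GST-cJun 1-79 at Ser73 with 10 µM ATP; % is set by controls: 0 for no effect and ±100 for the full control effect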); settings: JNK3 lysate, c-Jun phosphorylation; series mostly up to 57.1 µM
Summary of the method: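 Room-temperature AlphaScreen kinase assay; pre-activated HepG2 lysate as JNK3 source, biotin-GST-cJun(1-79) substrate, 10 uM ATP, compound 15 min preincubation.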

[7] = target: 3',5'-cyclic-AMP phosphodiesterase 4B (Homo sapiens) (UniProt Q07343); assay: qHTS Assay for Inhibitors of PDE-IV (AID 607; active = well fitted activation curve with a large enough effect in the main read-out, with a control signal flat, not every such curve was filed as active; note: % of control where 0% means no effect); settings: HEK293 ACTOne CNG channel cells, membrane potential fluorescence; series mostly up to 22.9 µM
Summary of the method: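 HEK293 ACTOne cells with CNG channel (1000/well), endogenous PDE4; membrane potential dye, compounds up to 22.9 uM final. Fluorescence Ex 535/Em 590; RO 20-1724 (100 uM final) as reference.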

[8] = target: Cytochrome P450 2D6 (Homo sapiens) (UniProt P10635); assay: qHTS Assay for Inhibitors and Substrates of Cytochrome P450 2D6 (AID 891; active = well fitted curve in the direction sought with a large enough effect; an effect the other way counts as inactive or inconclusive; note: potency is the fitted concentration of half-maximal effect; nearly all actives have a fitted effect of over 60% in size); settings: recombinant CYP2D6, luciferin-ME EGE luminescence; series mostly up to 57.1 µM
Summary of the method: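 Human CYP2D6 (5 nM) with 30 uM Luciferin-ME EGE (at Km) in 100 mM KPO4, compound preincubated 10 min, then NADPH regeneration system for 60 min at room temperature. Luciferin read by luminescence; normalized to 1.43 uM quinidine.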

[9] = qHTS Assay for Identification of Small Molecule Agonists for Hypoxia Response Element Signaling Pathway (AID 914; active = well fitted activation curve with a large enough effect in the signal ratio, with a control signal flat, not every such curve was filed as active; the % refers to the signal ratio; note: % of control where 0% means no effect); settings: ME-180 (cervical carcinoma) HRE-bla reporter, beta-lactamase ratio, CoCl2, 17 h; activation: stronger effect = higher value
Summary of the method: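 Positive modulation of EC50 CoCl2-induced hypoxia response element signaling is measured in ME-180 cells with a beta-lactamase reporter. Compounds are titrated, incubation runs 17 hours, and %Activity derives from the blue/green ratio.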

[10] = qHTS Assay for Lipid Storage Modulators (AID 1519); settings: Drosophila S3 cells, BODIPY lipid droplet/cell ratio, laser cytometry, cells loaded with oleic acid; for activity change, negative = inhibition: at 57.5 µM (top of the series)
Summary of the method: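 Cells seeded at 5,000 per well were treated with compounds over a concentration series and loaded with oleic acid (400 uM, as added). Lipid droplet fluorescence (488 nm excitation, 500-530 nm channel) was read by laser-scanning cytometry and normalized to 20 uM Triacsin C.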

[11] = Primary qHTS for small molecule stabilizers of the endoplasmic reticulum resident proteome: Secreted ER Calcium Modulated Protein (SERCaMP) assay (AID 1508630; active = well fitted curve in the direction sought with a large enough effect; an effect the other way counts as inactive or inconclusive; note: % is set by controls: 0 for no effect and ±100 for the full control effect); settings: SH-SY5Y GLuc-SERCaMP (Gaussia luciferase released on ER calcium loss) secretion, thapsigargin, luminescence; series mostly up to 38.4 µM
Summary of the method: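 GLuc-SERCaMP-expressing SH-SY5Y cells, pretreated 16 h with compound, are challenged with thapsigargin to empty ER calcium stores; after 4 h, coelenterazine is added directly to the medium and luminescence is imaged.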

[12] = target: Cytochrome P450 3A4 (Homo sapiens) (UniProt P08684); assay: qHTS Assay for Activators of Cytochrome P450 3A4 (AID 885; active = well fitted curve in the direction sought with a large enough effect; an effect the other way counts as inactive or inconclusive; note: nearly all actives have a fitted effect of over 65% in size; note: potency is the fitted concentration of half-maximal effect); settings: recombinant CYP3A4, Luciferin-PPXE luminescence, 60 min; series mostly up to 57.1 µM
Summary of the method: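 Human CYP3A4 (20 nM) with Luciferin-PPXE at 25 uM (its KM) in 200 mM KPO4; 10 min compound preincubation, then NADPH regeneration and 60 min reaction at RT. Luciferin read by luminescence; normalized to 57 uM ketoconazole full inhibition.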

[13] = target: Cytochrome P450 3A4 (Homo sapiens) (UniProt P08684); assay: qHTS Assay for Inhibitors and Substrates of Cytochrome P450 3A4 (AID 884; active = well fitted curve in the direction sought with a large enough effect; an effect the other way counts as inactive or inconclusive; note: % is set by controls: 0 for no effect and ±100 for the full control effect; nearly all actives have a fitted effect of over 50% in size); settings: recombinant CYP3A4, Luciferin-PPXE luminescence; series mostly up to 57.1 µM
Summary of the method: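 20 nM human CYP3A4 with 25 uM Luciferin-PPXE (at KM) in 200 mM KPO4, preincubated 10 min with compound; NADPH regeneration started a 60 min RT reaction. Luciferin detected by luminescence, normalized to 57 uM ketoconazole as full inhibition.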

[14] = target: Cytochrome P450 2C19 (Homo sapiens) (UniProt P33261); assay: qHTS Assay for Inhibitors and Substrates of Cytochrome P450 2C19 (AID 899; active = well fitted curve in the direction sought with a large enough effect; an effect the other way counts as inactive or inconclusive; note: % is set by controls: 0 for no effect and ±100 for the full control effect; nearly all actives have a fitted effect of over 60% in size); settings: recombinant CYP2C19, luciferin-H EGE luminescence; series mostly up to 57.1 µM
Summary of the method: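 Reactions contain 5nM enzyme, 10uM Luciferin-H EGE (KM) and 50mM KPO4; compound preincubates 10 min at 37C, NADPH regeneration starts turnover for 60 min. Luminescence after detection reagent gives activity.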

[15] = measured here: cell count channel max response
[16] = measured here: lipid channel max response

Cytochrome P450 3A4 (Homo sapiens), sequence (P08684 whole entry, looked up): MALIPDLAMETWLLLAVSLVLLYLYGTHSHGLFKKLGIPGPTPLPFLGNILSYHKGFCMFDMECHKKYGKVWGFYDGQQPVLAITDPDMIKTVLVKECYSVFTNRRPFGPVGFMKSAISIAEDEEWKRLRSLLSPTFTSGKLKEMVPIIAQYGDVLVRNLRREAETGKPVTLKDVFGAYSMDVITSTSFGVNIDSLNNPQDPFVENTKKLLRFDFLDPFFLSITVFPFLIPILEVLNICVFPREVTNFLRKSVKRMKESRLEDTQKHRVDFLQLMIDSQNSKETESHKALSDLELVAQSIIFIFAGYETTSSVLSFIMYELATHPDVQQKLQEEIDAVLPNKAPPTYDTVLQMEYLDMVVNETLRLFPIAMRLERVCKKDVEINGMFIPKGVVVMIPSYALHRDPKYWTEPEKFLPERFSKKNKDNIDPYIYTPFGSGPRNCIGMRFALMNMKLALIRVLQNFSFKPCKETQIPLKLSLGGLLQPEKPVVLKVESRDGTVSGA
Lysosomal acid glucosylceramidase (Homo sapiens), sequence (P04062 whole entry, looked up): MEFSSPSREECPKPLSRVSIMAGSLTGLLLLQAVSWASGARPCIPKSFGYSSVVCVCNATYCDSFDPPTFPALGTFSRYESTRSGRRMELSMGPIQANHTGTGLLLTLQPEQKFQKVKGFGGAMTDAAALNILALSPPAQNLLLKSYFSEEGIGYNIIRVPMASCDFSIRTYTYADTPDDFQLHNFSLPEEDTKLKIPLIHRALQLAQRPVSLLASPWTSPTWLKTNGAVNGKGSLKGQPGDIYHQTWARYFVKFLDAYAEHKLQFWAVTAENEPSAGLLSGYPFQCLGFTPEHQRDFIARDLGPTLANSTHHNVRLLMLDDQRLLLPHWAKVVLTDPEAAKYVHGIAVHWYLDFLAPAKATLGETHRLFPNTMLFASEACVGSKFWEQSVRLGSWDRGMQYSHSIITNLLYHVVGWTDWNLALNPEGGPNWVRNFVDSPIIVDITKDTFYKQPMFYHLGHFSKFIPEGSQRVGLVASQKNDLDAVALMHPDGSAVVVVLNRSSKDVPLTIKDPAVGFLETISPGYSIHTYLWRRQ
Cytochrome P450 2D6 (Homo sapiens), sequence (P10635 whole entry, looked up): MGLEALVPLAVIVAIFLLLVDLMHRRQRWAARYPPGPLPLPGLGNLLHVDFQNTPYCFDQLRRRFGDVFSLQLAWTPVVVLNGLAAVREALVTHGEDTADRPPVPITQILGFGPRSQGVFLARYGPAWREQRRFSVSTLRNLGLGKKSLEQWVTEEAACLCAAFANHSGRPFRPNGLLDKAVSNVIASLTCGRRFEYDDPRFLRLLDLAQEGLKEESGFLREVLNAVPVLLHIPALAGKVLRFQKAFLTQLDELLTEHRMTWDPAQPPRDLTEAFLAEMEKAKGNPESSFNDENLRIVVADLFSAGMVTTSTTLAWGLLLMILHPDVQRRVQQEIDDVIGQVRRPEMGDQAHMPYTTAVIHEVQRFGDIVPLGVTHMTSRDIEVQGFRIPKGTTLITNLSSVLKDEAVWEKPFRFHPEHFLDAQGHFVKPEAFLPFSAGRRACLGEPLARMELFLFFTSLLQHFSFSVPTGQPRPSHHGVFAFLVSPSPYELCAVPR
Glucocorticoid receptor (Homo sapiens), sequence (P04150 whole entry, looked up, the tested form may be a part): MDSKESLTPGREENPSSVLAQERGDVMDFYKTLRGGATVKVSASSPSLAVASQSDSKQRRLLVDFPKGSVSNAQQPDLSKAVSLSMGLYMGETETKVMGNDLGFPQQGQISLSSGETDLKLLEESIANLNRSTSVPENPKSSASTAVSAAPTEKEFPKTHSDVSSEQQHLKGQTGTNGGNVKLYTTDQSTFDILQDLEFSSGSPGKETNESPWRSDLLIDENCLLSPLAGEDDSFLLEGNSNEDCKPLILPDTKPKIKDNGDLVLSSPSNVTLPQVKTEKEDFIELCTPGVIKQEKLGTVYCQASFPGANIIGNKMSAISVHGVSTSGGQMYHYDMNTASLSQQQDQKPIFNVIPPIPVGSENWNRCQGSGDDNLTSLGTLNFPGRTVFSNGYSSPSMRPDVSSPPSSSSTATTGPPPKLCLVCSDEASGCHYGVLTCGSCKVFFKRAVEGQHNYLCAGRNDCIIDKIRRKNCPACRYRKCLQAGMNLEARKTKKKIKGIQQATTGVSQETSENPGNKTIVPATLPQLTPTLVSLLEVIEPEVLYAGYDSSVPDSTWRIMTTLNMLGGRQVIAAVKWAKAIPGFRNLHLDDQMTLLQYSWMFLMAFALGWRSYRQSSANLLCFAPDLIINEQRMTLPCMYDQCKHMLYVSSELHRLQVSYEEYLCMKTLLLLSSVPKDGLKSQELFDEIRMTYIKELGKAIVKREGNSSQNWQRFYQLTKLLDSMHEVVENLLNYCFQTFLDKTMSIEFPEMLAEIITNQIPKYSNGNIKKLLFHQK
3',5'-cyclic-AMP phosphodiesterase 4B (Homo sapiens), sequence (Q07343 whole entry, looked up): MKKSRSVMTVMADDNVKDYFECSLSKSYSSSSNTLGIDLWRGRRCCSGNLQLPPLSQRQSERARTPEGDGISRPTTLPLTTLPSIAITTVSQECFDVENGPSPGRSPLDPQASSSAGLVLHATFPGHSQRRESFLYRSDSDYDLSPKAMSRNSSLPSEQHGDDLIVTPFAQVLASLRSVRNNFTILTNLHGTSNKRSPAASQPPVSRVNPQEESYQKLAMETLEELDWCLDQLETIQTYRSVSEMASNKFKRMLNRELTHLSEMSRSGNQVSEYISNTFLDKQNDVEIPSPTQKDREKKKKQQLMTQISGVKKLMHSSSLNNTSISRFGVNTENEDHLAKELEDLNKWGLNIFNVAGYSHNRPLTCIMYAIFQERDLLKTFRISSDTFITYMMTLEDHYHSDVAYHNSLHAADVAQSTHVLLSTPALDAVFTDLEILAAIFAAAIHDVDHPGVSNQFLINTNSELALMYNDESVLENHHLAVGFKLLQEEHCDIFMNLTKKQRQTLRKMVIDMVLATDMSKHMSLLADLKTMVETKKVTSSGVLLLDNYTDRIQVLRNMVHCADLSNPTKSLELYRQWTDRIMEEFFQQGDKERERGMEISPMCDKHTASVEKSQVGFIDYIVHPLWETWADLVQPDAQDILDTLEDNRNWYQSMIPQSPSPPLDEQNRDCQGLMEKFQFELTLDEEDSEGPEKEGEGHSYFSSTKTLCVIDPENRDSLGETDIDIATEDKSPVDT
Cytochrome P450 1A2 (Homo sapiens), sequence (P05177 whole entry, looked up): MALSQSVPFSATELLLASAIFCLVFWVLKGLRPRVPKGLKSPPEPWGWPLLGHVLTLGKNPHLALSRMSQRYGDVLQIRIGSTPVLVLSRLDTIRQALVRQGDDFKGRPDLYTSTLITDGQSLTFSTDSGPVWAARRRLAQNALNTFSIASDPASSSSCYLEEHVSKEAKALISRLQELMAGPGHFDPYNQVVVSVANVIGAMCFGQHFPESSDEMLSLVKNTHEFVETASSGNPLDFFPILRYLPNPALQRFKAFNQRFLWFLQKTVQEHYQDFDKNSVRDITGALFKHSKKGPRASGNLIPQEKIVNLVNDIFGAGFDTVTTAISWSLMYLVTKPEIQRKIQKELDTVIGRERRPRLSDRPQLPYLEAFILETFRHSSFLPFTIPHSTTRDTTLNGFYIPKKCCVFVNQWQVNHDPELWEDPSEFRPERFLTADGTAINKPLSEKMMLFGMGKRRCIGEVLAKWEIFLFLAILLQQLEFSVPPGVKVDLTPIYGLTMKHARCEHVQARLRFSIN
Cytochrome P450 2C19 (Homo sapiens), sequence (P33261 whole entry, looked up): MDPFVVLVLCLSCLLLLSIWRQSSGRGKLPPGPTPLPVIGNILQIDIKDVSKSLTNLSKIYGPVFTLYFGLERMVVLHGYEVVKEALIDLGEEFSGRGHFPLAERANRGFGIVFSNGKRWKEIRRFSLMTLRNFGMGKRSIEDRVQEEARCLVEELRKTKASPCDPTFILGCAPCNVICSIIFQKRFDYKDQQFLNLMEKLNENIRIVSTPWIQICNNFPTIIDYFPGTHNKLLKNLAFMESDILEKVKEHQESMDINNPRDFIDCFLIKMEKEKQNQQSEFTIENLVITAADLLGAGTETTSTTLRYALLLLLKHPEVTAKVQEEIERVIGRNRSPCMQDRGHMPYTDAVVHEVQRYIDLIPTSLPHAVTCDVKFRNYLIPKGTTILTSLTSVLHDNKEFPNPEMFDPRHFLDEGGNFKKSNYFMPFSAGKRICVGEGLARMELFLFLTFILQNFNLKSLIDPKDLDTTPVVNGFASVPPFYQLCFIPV

Structure (SMILES)	Potency [1]	activity change, negative = inhibition [2]	Potency [3]	activity, negative = inhibition [4]	Potency [5]	Potency [6]	Potency [7]	Potency [8]	activation [9]	activity change, negative = inhibition [10]	max response [10, 15] [%]	max response [10, 16] [%]	outcome [11]	Potency [12]	Potency [13]	Potency [14]
COC(=O)N1CCC2(CCN(Cc3ccccc3OC)CC2)CC1	> 11.4 µM (inactive)	8.84% (inactive)	inactive	-8.38% (inactive)	> 46 µM (inactive)	inactive	inactive	2 µM (active)	2.91% (inactive)	2.37% (inactive)	6.33	9.77	inactive			
N#Cc1ccc(CN2CC[C@@]3(CCCN(C(=O)c4cc(C(F)(F)F)cc(C(F)(F)F)c4)C3)C2)cc1	> 11.4 µM (inactive)	17.7% (inactive)	25.1 µM (active)	-2.46% (inactive)	> 46 µM (inactive)	inactive	inactive		13.6% (inactive)	2.06% (inactive)	-0.217	4.67	inactive	inactive		
COc1ccccc1CN1CCC2(CCNCC2)CC1	> 11.4 µM (inactive)	-18.9% (inactive)	inactive	6.24% (inactive)	> 46 µM (inactive)	inactive	inactive	0.0316 µM (active)		-2.64% (inactive)	1.08	-0.266	inactive			
O=C(Oc1ccccc1)N1CCC2(CC1)CN(c1ccccn1)C2	> 11.4 µM (inactive)	5.21% (inactive)	inactive	-0.424% (inactive)	> 46 µM (inactive)		inactive			7.94% (inactive)	3.44	13.9	inactive	15.8 µM (active)	inactive	
O=C(Nc1ccccc1)N1CC[C@@]2(CCCN(C(=O)c3cc(C(F)(F)F)cc(C(F)(F)F)c3)C2)C1	> 11.4 µM (inactive)	-5.62% (inactive)	25.1 µM (active)	-6.2% (inactive)	> 46 µM (inactive)	inactive	inactive			4.15% (inactive)	-0.407	6.94	inactive	inactive		inactive
O=C(c1cccc(F)c1)N1CCC2(CCN(Cc3ccccc3)CC2)CC1	> 11.4 µM (inactive)	-3.73% (inactive)	inactive	0.711% (inactive)	> 46 µM (inactive)	inactive	inactive	7.94 µM (active)		2.97% (inactive)	6.47	15.1	inactive			
O=C(c1ccco1)N1CCC[C@@]2(CCN(C(c3ccccc3)c3ccccc3)C2)C1	> 11.4 µM (inactive)	-9.33% (inactive)	25.1 µM (active)	3.09% (inactive)	> 46 µM (inactive)	inactive		3.16 µM (active)		-15.2% (inactive)	-10.5	-26.4	inactive	inactive		
